In the supplement of paper PMC6555819 one finds PBM binding z-score data, which are given here for 40 sequences.

In the test the test system is VDR:RXRa (NR concentration 270 nM, RXRa partner concentration 90 nM). Kind of test: PBM binding z-score (relative to random genomic background probes); higher = stronger binding; sequences stand for … in GC…GCGATTGACAGCGTAGAATGAAGG
On the procedure: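 Protein-binding microarray (Agilent 4x180K custom design, double-stranded 60-nt probes: 5' GC cap, 34-nt variable region, 24-nt constant primer region; full probe sequence given). Purified or IVT nuclear receptor:RXRα heterodimers (3:1 NR:RXRα, mostly 270:90 nM) or homodimers were incubated for 1 h in PBS with 2% milk and no ligand, then detected with Alexa488 antibodies. Fluorescence from o1-orientation probes (~5 replicates averaged) was converted to z-scores against 500 random hg19 background probes. Variable regions are seed direct-repeat (DR0–DR5) sites, all their single-nucleotide variants and half-site ablations.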
Regarding CCTAGCAGGCCAATCTGGGTCACTCATGGCTTGA, the PBM binding z-score turned out to be 0.303.
In turn, CAAACTAGGTCAACAGGTCAAAGTCCGCTTCCCG came in with a PBM binding z-score of 4.87.
The same measure for CCAGACAGGTGAGATGGTAACTCAGCCTCGATTA: -0.293.
TCTCGGAGGACACGTAGGTCAGAGCTTTCCAGAG had a PBM binding z-score of 1.13.
In the case of AGAATGATGTTATTAAGATCAGGGAATTGCGGTC it was 0.0323; in that of CATACAGGGTCAACTAGGCCAGAGTAGGGACGGC, 5.1.
The same measure for AGAACGAGGGCAATGAGTTGTTAGCACGGGTGGC: 4.09.
Regarding TCGAGTAGGTTGGTCGGGGCATTCAGCCAACATA, the PBM binding z-score came to 0.314.
ACTAGCAGGCCAAGTTTGGGTCACACAAACAAAG returned a PBM binding z-score of 0.933.
In the case of CCTTACGGGTCACTCCAGGTAATAGCATCGGAGT it was 3.08; in that of CCTATTAGTTGACTATAAGGGCAACCGAAGCTCG, 0.181.
In the case of TCTCAAAGTTCAAAGGTAACGTAAGTATCCACAC it was 4.93; in that of CCTACTGGCCCAAGGTCATTGATCAGTCAAAGCA, 3.26; in that of CGTCCAAGGTCAGCTGGTCAGTGAAAGCGACGTG, 2.66.
CAAACTAGGTCACCGGAACGTCAAAGTCCGCATG: the PBM binding z-score is 2.48.
In the case of CAAACTACGTCACGAAAGGTCAAAGTCGAATGAC it was 4.91.
In the case of TCATATAAGTAAAGGTGAAAGTCGAACGATATGA it was 0.925; in that of CCTTACGGGTCAACGTTATAGCACGGGTGGTACG, 3.03.
GCAGACAGTTGAAACGCAGGTAACTCAGGGTGGC gave a PBM binding z-score of -0.517.
CCGACTGGGGCGAGGTTACCATAACGCACAGCCA: the PBM binding z-score worked out at 0.364.
The same measure for CGTCAGAGTTCAAGGTAACGTAACAGAAAGCAGC: 4.23; for CAAACTAGGTCAACGTCAAAGTCGGTTTGTGCCA: 1.83.
The same measure for TCTATTGGTTGAAGGGCAACCGACGAGTCCGTTT: 0.889; for TCATATAGGTCAACAGGTGAAAGTCCGTAAGTTA: 4.41; for ATCTCTACGTAAAGTTCAGTGAAAGATCGATAGA: 1.67.
The same measure for TACACAGGGTCAAAGGCCAGAGTACGAATGTCGA: 4.89; for ATATGTAGGTTACATCCGGGTCAATCAGGCTATG: 3.59; for TCATACAGGTAATACAGGTGAAAGTCGGCATCTA: 1.24.
With CCTCGGAGTACAGAAGGTCAGAGCTGTCCGCTTT, the PBM binding z-score turned out to be 1.64.
The same measure for CCTACTGGGCCAAAAAGGTCATGGATGCCGATAA: 4.54.
The same measure for GGAACGTGGGCATTCGAGTTGATAGCATGGCGAT: -0.17; for ATATGTCGGTTACATCCGGGTCATTCAGGCTATG: 3.53.
In the case of ATCACTAGGTAAAAGTTCAGTGAATCCCGAGGAT, the PBM binding z-score turned out to be 1.34.
In the case of CAAACTAGATCAAGAGGTCAAAGTCCGCTTCCCG it was 4.68.
Sequence CCTACTGGGCCACGAAAGGTTATTGATTCAGTGA came in with a PBM binding z-score of 0.818.
In the case of CCAGATAGGTGAGAAGGTAACTCAGCCTCGATTA it was 0.254.
The same measure for TCTAGCAGGCCAGAGGGTCACTCGAGAGGTACGG: 1.39; for ACTAGCAGGCCAAGGGTCACTCCAGATTAGTCCG: 2.32.
The same measure for TCTCGGAGGACACGAAAGGACAGAGCTCGACATC: -0.146.
As for AGTATGAGGTTATACGTAGATCAGGGAAGAAAGT, the PBM binding z-score is 1.34.
